ST2 IL33 inh: inhibitors of human ST2 (IL1RL1) binding to IL-33, primary screen, biochemical, AlphaLISA; 2.3% of 78,000 active; AlphaLISA ST2-Fc/biotin-IL-33 interaction, 1 h; Interleukin-1 receptor-like 1 (Homo sapiens), Q01638; AID 1259354, 2018; inhibition, % for hits at 17 µM; in the data active = inhibition above about 30%
Target sequence (Q01638 whole entry, looked up): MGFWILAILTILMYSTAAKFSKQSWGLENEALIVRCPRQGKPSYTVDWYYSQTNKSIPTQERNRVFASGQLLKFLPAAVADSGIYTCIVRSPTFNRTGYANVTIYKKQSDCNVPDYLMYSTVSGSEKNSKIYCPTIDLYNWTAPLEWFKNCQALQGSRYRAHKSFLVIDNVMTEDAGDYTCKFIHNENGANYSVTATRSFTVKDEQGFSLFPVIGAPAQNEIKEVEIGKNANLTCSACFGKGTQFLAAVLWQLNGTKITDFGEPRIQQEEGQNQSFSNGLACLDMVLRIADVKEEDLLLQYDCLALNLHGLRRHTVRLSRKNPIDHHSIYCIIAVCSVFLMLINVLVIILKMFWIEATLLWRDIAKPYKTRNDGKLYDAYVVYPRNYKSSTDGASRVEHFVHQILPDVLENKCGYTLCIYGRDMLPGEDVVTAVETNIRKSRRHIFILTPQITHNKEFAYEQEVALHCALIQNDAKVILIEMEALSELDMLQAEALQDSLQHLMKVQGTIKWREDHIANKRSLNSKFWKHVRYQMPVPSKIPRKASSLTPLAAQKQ
Each line names hits and unclear results; the compound was inactive in the other large screens. This is one part of a sample in which hits are shown more often than they occur.

CCOc1ccc(CN2CCN(Cc3ccc4c(c3)OCO4)CC2)cc1	none
C=CCSc1nnc2c(n1)OC(c1ccc(OC)cc1OC)N(C(C)=O)c1ccccc1-2 (stereo unspecified)	ST2 IL33 inh 30%
Cc1cccc(C(=O)Nc2cccc(OCc3cc(=O)n4ccc(C)cc4n3)c2)c1	none
O=C(Nc1ccccc1[N+](=O)[O-])c1cccc(S(=O)(=O)N2CCc3ccccc3C2)c1	ST2 IL33 inh 40.0%
COc1cc(OC)cc(N2C(=O)CC(Sc3ncn[nH]3)C2=O)c1 (stereo unspecified)	none
CCCOc1cccc(C(=O)Nc2ccc(C)cc2[N+](=O)[O-])c1	ST2 IL33 inh 32%
CC(C)c1ccc(Nc2c(-c3ccco3)nc3ccccn23)cc1	none
COCCNC(=O)c1cc2cc3ccc(OC)cc3nc2o1	none
CCc1ccc(C2N(c3nccs3)C(=O)C3CCCN32)cc1 (stereo unspecified)	none
O=C(Nc1ccccc1[N+](=O)[O-])C1C2CCCCC21 (stereo unspecified)	ST2 IL33 inh 39%
CCOC(=O)C(C(=O)N1CCn2cncc2C1)C1CCCCC1 (stereo unspecified)	none
Cn1c(CNc2ccc(C(=O)O)cc2)c(C#N)c2ccccc21	none
COc1ccc(CCNC(=O)C2CCN(Cc3ccc4c(c3)OCO4)CC2)cc1OC	none
CCN(CC)C(=O)Cn1cnc2sc(C(=O)Nc3ccc(OC)c(OC)c3)c(C)c2c1=O	none
Cc1nc(S(=O)(=O)c2ccccc2)c(N(C)C)o1	none
COc1ccc(S(=O)(=O)NCC(C)C)cc1OC	none
CCC(=O)N[C@@H]1c2ccccc2C2(CCN(C/C(C)=C/c3ccco3)CC2)[C@H]1OCCOC	none
O=C(NC1CCCC1)c1ccc(Cl)cc1Cl	none
CC(C)Oc1ccc(C(O)=C2C(=O)C(=O)N(c3nccs3)C2c2ccc([N+](=O)[O-])cc2)cc1 (stereo unspecified)	ST2 IL33 inh 35.0%
COc1ccc(-c2csc(=Nc3ccccc3)n2CCO)cc1F	ST2 IL33 inh 48.0%
COc1cc(/C=C2/SC(=O)NC2=O)ccc1O	none
CC(=O)Nc1nc(C)c(-c2nc3ccc([N+](=O)[O-])cc3[nH]2)s1	none
O=C(C1CC1)N1CCc2cc(Br)cc(S(=O)(=O)NCc3cccnc3)c21	none
CCc1c(C)nc2ncnn2c1Sc1ccccc1NC(=O)Nc1ccc(Br)c(C)c1	none
CCOC(=O)c1c(NC(C)=O)sc2c1CCN(Cc1ccccc1)C2	none
NC(=O)[C@H](Cc1ccccc1)N1CC[C@H]2CN(C(=O)C3CCCCC3)CC[C@H]2CC1=O	none
Cc1ccc(C(=O)N2CCCN(C(=O)c3ccc(C)cc3)CC2)cc1	none
COc1ccc(NS(=O)(=O)c2cc(C(=O)Nc3ccc(C(=O)O)cc3)ccc2C)cc1	none
CCC(CC)n1nc(C)cc1NC(=O)c1ccco1	none
CC(C)CNC(=O)c1cc(-c2ccc(Cl)c(Cl)c2)on1	none
C=CCN(Cc1ccccn1)Cc1c(C)nn(C)c1Cl	none
CN(CC1CCCN(CCc2ccc(F)cc2)C1)C(=O)c1cc2ccccc2cn1 (stereo unspecified)	none
Cc1ccc2nc(NC(=O)c3ccc(S(=O)(=O)N(C)C)cc3)sc2c1	none
COc1ccc(N2C(=O)c3ccc(Oc4cccc(N)c4)cc3C2=O)cc1	none
OCCn1c(-c2ccc(I)cc2)csc1=Nc1ccccc1	ST2 IL33 inh 42.0%
Cc1cccc(C2=N/C(=C\c3ccc(N(C)C)cc3)C(=O)O2)c1	ST2 IL33 inh 39%
O=C(CN1C(=O)/C(=C/c2ccccc2F)Sc2ccccc21)NCc1ccccc1Cl	none
COc1cccc(CN2CCCC3(CCN(C(=O)c4cccnc4OC)C3)C2=O)c1 (stereo unspecified)	none
Cc1cc(Nc2ccc(O)cc2)n2ncnc2n1	none
COc1cccc2c1NC(c1ccc(Br)cc1)C1CC=CC21 (stereo unspecified)	ST2 IL33 inh 33.0%
C=CCC(CC=C)(NS(=O)(=O)c1ccc(NC(C)=O)cc1)c1ccccc1	none
O=c1oc(-c2ccc(Oc3ccccc3)cc2)nc2ccccc12	none
CSc1nc2c(c(=O)n1-c1ccc(Cl)cc1)SCC2	none
CSc1cccc(NC(=O)Cc2cn(C)c3ccccc23)c1	none
C(=Nc1cnc2ccccc2c1)c1c2n(c3ccccc13)CCCN2	ST2 IL33 inh 30%
Cc1nc2ncccn2c1-c1csc(Nc2cccc([N+](=O)[O-])c2)n1	ST2 IL33 inh 37%
Cc1cc(NC(=O)CN2C(=O)S/C(=C\c3ccc(Cl)cc3)C2=O)no1	none
O=C(CCS(=O)(=O)c1cccc2nonc12)NCCc1ccccc1	none
Cn1cc(CC(=O)NCC2CCCO2)c2ccccc21 (stereo unspecified)	none
CCCCNC(=O)CN1C(=O)/C(=C/c2ccccc2F)Sc2ccccc21	none
O=[N+]([O-])c1ccc(CN2CC[C@H](c3nnc(-c4ccccc4)o3)C2)cc1	none
CC(=O)N1/C(=C/c2ccc(N(C)C)cc2)C(=O)c2ccccc21	ST2 IL33 inh 66%
O[C@H]1[C@H](NCc2ccc(OC(F)(F)F)cc2)[C@H]2CO[C@H](O2)[C@@H]1N1CCOCC1	ST2 IL33 inh 64%
CC(C)(C)C1CCc2onc(C(=O)Nc3cccc(Cl)c3)c2C1 (stereo unspecified)	none
CC(C)n1cnnc1CN(C)C(=O)CC1C(=O)NCCN1CC1CCCCC1 (stereo unspecified)	none
CN1C[C@@H](NC(=O)Nc2cccc(F)c2)C[C@H]1c1nc(-c2cccnc2)no1	none
Cc1cc(OCC(=O)NCc2ccncc2)cc(C)c1Br	none
COC(=O)C1=C(NC(=O)c2ccccc2F)CCS1	ST2 IL33 inh 39.0%
O=C1CC(N2CCN(Cc3ccc(Cl)cc3)CC2)C(=O)N1c1ccccc1 (stereo unspecified)	none
O=C(c1ccccc1F)N1CCN=C1SCc1c(F)cccc1Cl	none
N[C@H]1CN[C@H](C(=O)N2CCC(c3nc(-c4ccccc4)no3)CC2)C1	none
Cc1ccc(NC(=O)CC(=O)NCCc2nc(C)cc(C(F)(F)F)n2)cc1	none
Cn1ccnc1CN(CC(O)CO)C1CC1 (stereo unspecified)	none
Cc1ccc(NC(=O)c2cc3cc(Br)ccc3oc2=O)cc1C	none
Cc1[nH]n(-c2ccc([N+](=O)[O-])cc2)c(=O)c1C=NCCc1ccc(Cl)cc1	none
Cc1ccccc1CN1CC[C@H](c2nc3ccccc3[nH]2)C1	none
COC(=O)CSC1=C(C#N)C(c2ccccc2OC)CC(=O)N1 (stereo unspecified)	none
CCOc1ccc(NC(=O)c2ccccc2F)cc1	none
COc1cc(NC(=O)NC[C@H]2O[C@@H](CO)[C@@H](O)[C@H]2N2CCN(c3cccc(C(F)(F)F)c3)CC2)cc(OC)c1	ST2 IL33 inh 86%
COc1ccc2cc3cc(C(=O)NCC4CCCO4)oc3nc2c1 (stereo unspecified)	none
Cc1ccc(S(=O)(=O)Nc2cccc(C(=O)NN)c2)cc1	none
CCn1cnc2cc(NCc3cccs3)ccc21	none
